From PubChem BioAssay (NCATS)
“And” between values parts separate entries of the source, which are not always exact repeats. Equal entries are not always repeated. Results filed as inconclusive are left out. The source made the active and inactive calls. Unless noted, calls come from the whole dose curve; as a rule, active = well fitted curve in the direction sought with a large enough effect; inconclusive = small, poorly fitted or top-dose-only effect, or another doubt; inactive = no such curve, though single readings can be large; an effect the other way counts as inactive or inconclusive.

Assays:
[1] = target: Glutaminase kidney isoform, mitochondrial (Homo sapiens) (UniProt O94925); test: qHTS for Inhibitors of Glutaminase (GLS): LOPAC Validation (AID 624146); note: nearly all actives have a fitted effect of over 60% in size; note: potency is the fitted concentration of half-maximal effect
Sequence of Glutaminase kidney isoform, mitochondrial (Homo sapiens) (O94925 whole entry, looked up, canonical isoform): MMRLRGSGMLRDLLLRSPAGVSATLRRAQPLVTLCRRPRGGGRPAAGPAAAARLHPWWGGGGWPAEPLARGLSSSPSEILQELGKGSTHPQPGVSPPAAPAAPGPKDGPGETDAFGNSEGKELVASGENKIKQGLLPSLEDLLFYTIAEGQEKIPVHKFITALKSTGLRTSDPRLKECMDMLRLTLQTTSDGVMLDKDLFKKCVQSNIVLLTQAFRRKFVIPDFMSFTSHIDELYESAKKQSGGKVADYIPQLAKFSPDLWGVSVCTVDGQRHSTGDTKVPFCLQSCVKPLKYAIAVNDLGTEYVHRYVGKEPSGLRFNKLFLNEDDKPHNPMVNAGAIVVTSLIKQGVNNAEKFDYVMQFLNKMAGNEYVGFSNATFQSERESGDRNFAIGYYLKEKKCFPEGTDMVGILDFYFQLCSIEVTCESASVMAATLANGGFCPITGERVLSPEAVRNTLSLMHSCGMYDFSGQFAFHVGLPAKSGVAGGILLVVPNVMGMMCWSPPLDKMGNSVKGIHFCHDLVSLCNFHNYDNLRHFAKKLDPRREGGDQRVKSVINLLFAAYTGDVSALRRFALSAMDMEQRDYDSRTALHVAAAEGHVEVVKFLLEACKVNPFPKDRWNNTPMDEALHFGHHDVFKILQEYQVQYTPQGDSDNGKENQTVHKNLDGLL
In short: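 Two-point fluorescence kinetic (t0, 30 min RT) for hKGA; glutamate detected via glutamate oxidase–HRP–Amplex Red. Substrate: 1 mM L-glutamine solution; buffer 45 mM KH2PO4, pH 8.2.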

[2] = qHTS of Trypanosoma Brucei Inhibitors: LOPAC Validation (AID 624147); note: 0% is about no effect
In short: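 TbPYK + substrate in 50 mM TEA pH 7.2, 100 mM KCl, 10 mM MgCl2, 0.05% BSA, 0.01% Tween-20; cpd pinned; ADP 130 uM final; 45 min RT; Kinase-Glo Plus 10 min; luminescence endpoint.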

[3] = target: Glucagon-like peptide 1 receptor (Homo sapiens) (UniProt P43220); test: qHTS of GLP-1 Receptor Agonists: LOPAC Validation (AID 624148);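 note: 0% is about no effect; higher luminescence signal means agonism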
Sequence of Glucagon-like peptide 1 receptor (Homo sapiens) (P43220 whole entry, looked up): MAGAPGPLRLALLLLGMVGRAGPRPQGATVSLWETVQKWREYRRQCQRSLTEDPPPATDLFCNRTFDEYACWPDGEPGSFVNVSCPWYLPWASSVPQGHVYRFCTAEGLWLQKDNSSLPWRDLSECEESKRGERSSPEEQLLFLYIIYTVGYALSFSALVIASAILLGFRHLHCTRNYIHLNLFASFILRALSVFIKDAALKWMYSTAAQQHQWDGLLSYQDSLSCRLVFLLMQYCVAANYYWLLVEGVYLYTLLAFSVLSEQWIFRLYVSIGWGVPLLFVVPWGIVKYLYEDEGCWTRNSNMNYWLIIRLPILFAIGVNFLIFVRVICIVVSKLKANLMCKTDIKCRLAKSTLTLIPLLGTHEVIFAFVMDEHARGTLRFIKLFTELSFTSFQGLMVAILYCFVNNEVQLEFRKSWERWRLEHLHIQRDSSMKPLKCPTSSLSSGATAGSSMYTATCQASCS
In short: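 HEK293 cells stably co-expressing GLP-1R and a cAMP-responsive luciferase reporter, plated 12 hours before compound, then incubated 4-6 hr at 37 deg C. Luminescence read 12 min after detection reagent.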

[4] = qHTS of Nrf2 Activators: LOPAC Validation (AID 624149); note: 0% is about no effect
In short: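 AREc32_Fluc cells, 1000/well, OPTI-MEM + 5% FBS, o/n 37 deg C 5% CO2; compound pin-transfer, 24 hr 37 deg C; Steady-Glo 30 min RT, luminescence read.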

[5] = HTS Assay for Allosteric Antagonists of the Human D2 Dopamine Receptor: Hit Validation in HTRF (AID 624455); note: % is set by controls: 0 for no effect and ±100 for the full control effect
In short: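 HTRF read-out; cells stably expressing D1 receptor; hits scored for inhibition of D1-mediated response. Primary screen: calcium flux, force-coupled inducible Hek293 Trex D2 line, antagonism vs EC80 dopamine.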

[6] = qHTS assay for small molecule agonists of the antioxidant response element (ARE) signaling pathway (AID 651741; active = well fitted activation curve with a large enough effect in the signal ratio; the % refers to the signal ratio; note: % of control where 0% means no effect)
In short: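 HepG2 ARE-bla reporter cells, 2,000/well; 5 h settle at 37 C/5% CO2; compound pin transfer (23 nL, DMSO); 16 h at 37 C; LiveBLAzer B/G FRET substrate, 2 h RT; fluorescence intensity read.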

[7] = qHTS assay for small molecule activators of the p53 signaling pathway (AID 651743; active = well fitted activation curve with a large enough effect in the signal ratio, not every such curve was filed as active; the % refers to the signal ratio; note: series mostly up to about 92 µM; % of control where 0% means no effect); conditions: HCT-116 p53RE-bla, beta-lactamase FRET ratio, 16 h; activation: active compounds read high
In short: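 Reporter: beta-lactamase driven by p53 response elements, stably integrated in HCT-116 cells. Cells seeded at 4,000/well, 5 h preincubation, compound (DMSO) 16 h at 37 C; B/G FRET substrate 2 h RT; fluorescence intensity read.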

[8] = qHTS assay for environmental chemicals that activate the Aryl hydrocarbon Receptor (AhR) signaling pathway (AID 651777); conditions: 1A2-DRE human hepatoma cells, luciferase, 24 h; activation: active compounds read high; note: % of control where 0% means no effect; nearly all actives have a fitted effect of over 15% in size
In short: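 Human hepatoma 1A2-DRE cells, stably carrying a dioxin response element and CYP1A2 promoter driving luciferase, were exposed to compounds for 24 hr at 37 C and 5% CO2. Luciferase signal was then read after 30 min One-Glo at room temperature.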

[9] = target: Peroxisome proliferator-activated receptor alpha (Homo sapiens) (UniProt Q07869); test: qHTS assay for small molecule agonists of the peroxisome proliferator-activated receptor alpha (PPARalpha) signaling pathway (AID 651778); conditions: PathHunter PPARalpha complementation, chemiluminescence, 6 h; active compounds read high; note: % of control where 0% means no effect
Sequence of Peroxisome proliferator-activated receptor alpha (Homo sapiens) (Q07869 whole entry, looked up, the tested form may be a part): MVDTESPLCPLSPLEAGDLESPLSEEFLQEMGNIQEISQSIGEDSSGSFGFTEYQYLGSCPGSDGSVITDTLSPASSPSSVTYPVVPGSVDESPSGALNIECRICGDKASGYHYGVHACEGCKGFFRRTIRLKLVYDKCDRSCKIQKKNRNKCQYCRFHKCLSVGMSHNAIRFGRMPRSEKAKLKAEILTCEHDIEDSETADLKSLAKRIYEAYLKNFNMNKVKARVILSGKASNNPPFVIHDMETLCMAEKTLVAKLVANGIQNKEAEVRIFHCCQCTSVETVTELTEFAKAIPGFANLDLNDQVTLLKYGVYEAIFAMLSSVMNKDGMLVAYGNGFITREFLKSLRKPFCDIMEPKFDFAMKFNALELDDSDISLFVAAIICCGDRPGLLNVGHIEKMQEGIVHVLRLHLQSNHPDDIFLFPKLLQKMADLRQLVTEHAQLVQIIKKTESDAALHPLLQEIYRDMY
In short: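 Enzyme-fragment complementation assay in which ligand-bound PPARalpha translocates and forms an active enzyme that generates chemiluminescence. Cells were plated overnight, exposed to compound for 6 hr at 37 C, and then given detection reagent for 60 min at room temperature.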

[10] = qHTS assay for small molecule disruptors of the mitochondrial membrane potential - 1 hr assay (AID 651754; calls by dose curve; note: % is set by controls: 0 for no effect and ±100 for the full control effect; nearly all actives have a fitted effect of over 35% in size)
In short: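 Read-out: dye fluorescence at 490 nm ex/535 nm em (monomers) and 540 nm ex/590 nm em (aggregates) in HepG2 cells. Compound exposure 1 hr at 37C, followed by 30 min dye loading.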

[11] = qHTS assay for small molecule disruptors of the mitochondrial membrane potential - 5 hr assay (AID 651755; calls by dose curve; note: % is set by controls: 0 for no effect and ±100 for the full control effect; nearly all actives have a fitted effect of over 40% in size)
In short: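 Read-out: ratiometric Mito-MPS fluorescence, green monomer (ex 490/em 535) vs red mitochondrial aggregate (ex 540/em 590). HepG2 cells treated 5 hr at 37C before 30 min dye loading.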

[12] = target: Tumor necrosis factor (Homo sapiens) (UniProt P01375); test: qHTS assay to identify small molecules that stimulate Tumor Necrosis Factor-alpha (TNF-alpha) secretion (AID 651757; active = well fitted curve in the direction sought with a large enough effect in the signal ratio; the % refers to the signal ratio; note: 0% is about no effect)
Sequence of Tumor necrosis factor (Homo sapiens) (P01375 whole entry, looked up): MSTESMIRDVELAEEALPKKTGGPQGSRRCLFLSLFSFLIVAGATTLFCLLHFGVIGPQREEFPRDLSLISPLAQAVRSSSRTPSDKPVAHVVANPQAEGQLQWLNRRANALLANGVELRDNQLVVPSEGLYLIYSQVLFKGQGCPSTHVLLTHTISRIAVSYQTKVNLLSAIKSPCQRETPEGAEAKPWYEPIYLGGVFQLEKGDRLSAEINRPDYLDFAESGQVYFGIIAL
In short: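 THP-1 cells, 3000/well; compound 17 hrs, 37 C; add cryptate/XL665 anti-TNF-alpha antibody pair; 3 hr RT; TR-FRET (HTRF) read of secreted TNF-alpha. Quantitative HTS format.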

[13] = target: Nuclear receptor ROR-gamma (Homo sapiens) (UniProt P51449); test: qHTS assay for small molecule antagonists of the retinoid-related orphan receptor gamma (ROR-gamma) signaling pathway (AID 651802);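 note: CHO cells with doxycycline-induced ROR-gamma expression; luciferase reporter luminescence driven by ROR response element; series mostly up to about 92 µM; % is set by controls: 0 for no effect and ±100 for the full control effect; nearly all actives have a fitted effect of over 60% in size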
Sequence of Nuclear receptor ROR-gamma (Homo sapiens) (P51449 whole entry, looked up): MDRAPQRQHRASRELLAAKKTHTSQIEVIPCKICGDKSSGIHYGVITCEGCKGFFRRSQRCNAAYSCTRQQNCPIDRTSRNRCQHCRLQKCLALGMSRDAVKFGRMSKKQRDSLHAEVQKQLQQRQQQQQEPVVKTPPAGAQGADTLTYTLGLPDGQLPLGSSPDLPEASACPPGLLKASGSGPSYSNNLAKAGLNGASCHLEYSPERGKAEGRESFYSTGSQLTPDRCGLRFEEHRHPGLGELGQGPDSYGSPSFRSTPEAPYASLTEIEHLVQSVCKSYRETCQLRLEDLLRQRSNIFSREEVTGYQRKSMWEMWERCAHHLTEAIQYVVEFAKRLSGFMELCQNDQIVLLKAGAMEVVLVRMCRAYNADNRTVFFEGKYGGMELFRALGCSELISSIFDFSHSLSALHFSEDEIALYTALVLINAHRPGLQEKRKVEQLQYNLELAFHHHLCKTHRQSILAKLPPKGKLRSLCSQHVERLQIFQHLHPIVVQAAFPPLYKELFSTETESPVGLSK
In short: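 Luciferase read-out: ONE-Glo luminescence after 30 min at room temperature, following 16hr doxycycline induction at 37C, 5% CO2 of CHO cells with TET-inducible ROR and RORE-LUC reporter; decreased luminescence = reduced reporter activity.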

[14] = qHTS assay to identify small molecules that stimulate interleukin-8 (IL-8) secretion (AID 651758; active = well fitted activation curve with a large enough effect in the signal ratio; the % refers to the signal ratio; note: potency is the fitted concentration of half-maximal effect)
In short: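 Compounds are added to THP-1 cells (2000 per well) and left 16 hrs at 37 C. A labeled anti-IL-8 antibody pair is then added, and IL-8 secretion is measured by time-resolved FRET after 1-3 hrs at room temperature.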

CN(C)CC/C=C1\c2ccccc2COc2ccccc21
inactive: Potency [1] | outcome [2] | outcome [3] | outcome [4] | Potency [5]

C[C@]12CCC(=O)C=C1CC[C@@H]1[C@@H]2C(=O)C[C@@]2(C)[C@H]1CC[C@]2(O)C(=O)CO
inactive: Potency [1] | outcome [2] | outcome [3] | outcome [4] | Potency [5] | Potency [6] | activation [7] -9.05% | activation [8] -0.997% | max response [9] -0.227%

CC(C)COCC(CN(Cc1ccccc1)c1ccccc1)N1CCCC1 (stereo unspecified)
inactive: outcome [2] | outcome [3] | outcome [4] | Potency [5]
active: Potency [1] 2.24 µM

CCCCNC(=O)NS(=O)(=O)c1ccc(C)cc1
inactive: Potency [1] | outcome [2] | outcome [3] | outcome [4] | Potency [5] | Potency [6] | activation [7] -3.27% and -2.98% | Potency [10] | Potency [11] | outcome [12] | activation [8] 0.474% and 1.06% | max response [9] -9.3% and -3.45% | Potency [13]

CCCCCN(CCCCC)C(=O)C(CCC(=O)O)NC(=O)c1ccc(Cl)c(Cl)c1 (stereo unspecified)
inactive: Potency [1] | outcome [2] | outcome [3] | outcome [4] | Potency [5]

O=C(O)CCCCCCCC(=O)O
inactive: Potency [1] | outcome [2] | outcome [3] | outcome [4] | Potency [5] | Potency [6] | activation [7] -3.2% | activation [8] -0.0037% | max response [9] -1.61%

Cc1ccc(Cl)c(Nc2ccccc2C(=O)O)c1Cl
inactive: Potency [1] | outcome [2] | outcome [3] | outcome [4] | Potency [5]

FC(F)(F)c1ccccc1-n1ccnc1
inactive: Potency [1] | outcome [2] | outcome [3] | outcome [4] | Potency [5]

NC(=O)N1c2ccccc2C=Cc2ccccc21
inactive: Potency [1] | outcome [2] | outcome [3] | outcome [4] | Potency [5] | Potency [6] | outcome [12] | activation [8] 0.886% and -3.46% | max response [9] -1.1% and -0.275% | Potency [13]

O=c1[nH]c(=O)n([C@H]2C[C@H](O)[C@@H](CO)O2)cc1Br
active: Potency [14] 53.1 µM
inactive: Potency [1] | outcome [2] | outcome [3] | outcome [4] | Potency [5] | Potency [6] | activation [7] 3.27% | outcome [12] | activation [8] 0.877% | max response [9] -2.48%

CC(N=C(NC#N)Nc1ccncc1)C(C)(C)C (stereo unspecified)
inactive: Potency [1] | outcome [2] | outcome [3] | outcome [4] | Potency [5]

CCN(CC)CCNC(=O)c1ccc(NC(C)=O)cc1
inactive: Potency [1] | outcome [2] | outcome [3] | outcome [4] | Potency [5]

CN1CCN(C2=Nc3ccccc3Oc3ccc(Cl)cc32)CC1
inactive: Potency [1] | outcome [2] | outcome [3] | outcome [4] | Potency [5]

COCC(=O)O[C@]1(CCN(C)CCCc2nc3ccccc3[nH]2)CCc2cc(F)ccc2[C@@H]1C(C)C
inactive: Potency [1] | outcome [2] | outcome [3] | outcome [4] | Potency [5]

CCN(CC)CC(=O)Nc1c(C)cccc1C
inactive: Potency [1] | outcome [2] | outcome [3] | outcome [4] | Potency [5]

c1ccc2c(c1)CCCC2C1=NCCN1 (stereo unspecified)
inactive: Potency [1] | outcome [2] | outcome [3] | outcome [4] | Potency [5]

c1cc(CN2CCCCC2)cc(OCCCNc2nc3ccccc3s2)c1
inactive: Potency [1] | outcome [2] | outcome [3] | outcome [4] | Potency [5]

N[C@@H](COP(=O)(O)O)C(=O)O
inactive: Potency [1] | outcome [2] | outcome [3] | outcome [4] | Potency [5]

CN=C(NC#N)NCCSCc1nc[nH]c1C
inactive: Potency [1] | outcome [2] | outcome [3] | outcome [4] | Potency [5] | Potency [6] | outcome [12] | activation [8] 2.08% | max response [9] 0.401% | Potency [13]

CC(=O)[C@]1(O)Cc2c(O)c3c(c(O)c2[C@@H](O[C@H]2C[C@H](N)[C@H](O)[C@H](C)O2)C1)C(=O)c1ccccc1C3=O
inactive: Potency [1] | outcome [2] | outcome [3] | outcome [4] | Potency [5]

CCOC(=O)C1=C(C)NC(C)=C(C(=O)OC)C1c1cccc([N+](=O)[O-])c1 (stereo unspecified)
inactive: Potency [1] | outcome [2] | outcome [3] | outcome [4] | Potency [5]

CCn1ccnc1CC1COc2ccccc2O1 (stereo unspecified)
inactive: Potency [1] | outcome [2] | outcome [3] | outcome [4] | Potency [5]

C[C@]12C=CC(=O)C=C1CC[C@H]1[C@@H]3C[C@@H](O)[C@](O)(C(=O)CO)[C@@]3(C)C[C@H](O)[C@@]12F
inactive: Potency [1] | outcome [2] | outcome [3] | outcome [4] | Potency [5] | Potency [6] | activation [7] -0.529% | activation [8] 0.771% | max response [9] 4.65%
